Bioassay records deposited in PubChem by several laboratories.
WT yeast gro inh = growth inhibition of WT yeast, mitochondrial fusion screen. mitochondrial fusion phenotypic screen, WT strain. inhibition, % at 10 µM. 2.1% of 190,000 active. AID 1362; in the data active means inhibition above about 58%; tested in S. cerevisiae
Cl transport mod = modulators of human KCC2 chloride dependent transport; Q9H2X9; KCC2 cells, thallium flux FluoZin-2 fluorescence; B-score of Tl+ flux slope (higher = more flux/activation; lower = inhibition) at 10 µM; 2.2% of 190,000 active; AID 1456;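 active means thallium flux slope and its plate-corrected score both differing from the plate sample mean at a set confidence after two filtering rounds, in either direction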;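 further: slope of fluorescence scaled to starting intensity during 10 to 20 s after thallium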
Target sequence (Q9H2X9 whole entry, looked up): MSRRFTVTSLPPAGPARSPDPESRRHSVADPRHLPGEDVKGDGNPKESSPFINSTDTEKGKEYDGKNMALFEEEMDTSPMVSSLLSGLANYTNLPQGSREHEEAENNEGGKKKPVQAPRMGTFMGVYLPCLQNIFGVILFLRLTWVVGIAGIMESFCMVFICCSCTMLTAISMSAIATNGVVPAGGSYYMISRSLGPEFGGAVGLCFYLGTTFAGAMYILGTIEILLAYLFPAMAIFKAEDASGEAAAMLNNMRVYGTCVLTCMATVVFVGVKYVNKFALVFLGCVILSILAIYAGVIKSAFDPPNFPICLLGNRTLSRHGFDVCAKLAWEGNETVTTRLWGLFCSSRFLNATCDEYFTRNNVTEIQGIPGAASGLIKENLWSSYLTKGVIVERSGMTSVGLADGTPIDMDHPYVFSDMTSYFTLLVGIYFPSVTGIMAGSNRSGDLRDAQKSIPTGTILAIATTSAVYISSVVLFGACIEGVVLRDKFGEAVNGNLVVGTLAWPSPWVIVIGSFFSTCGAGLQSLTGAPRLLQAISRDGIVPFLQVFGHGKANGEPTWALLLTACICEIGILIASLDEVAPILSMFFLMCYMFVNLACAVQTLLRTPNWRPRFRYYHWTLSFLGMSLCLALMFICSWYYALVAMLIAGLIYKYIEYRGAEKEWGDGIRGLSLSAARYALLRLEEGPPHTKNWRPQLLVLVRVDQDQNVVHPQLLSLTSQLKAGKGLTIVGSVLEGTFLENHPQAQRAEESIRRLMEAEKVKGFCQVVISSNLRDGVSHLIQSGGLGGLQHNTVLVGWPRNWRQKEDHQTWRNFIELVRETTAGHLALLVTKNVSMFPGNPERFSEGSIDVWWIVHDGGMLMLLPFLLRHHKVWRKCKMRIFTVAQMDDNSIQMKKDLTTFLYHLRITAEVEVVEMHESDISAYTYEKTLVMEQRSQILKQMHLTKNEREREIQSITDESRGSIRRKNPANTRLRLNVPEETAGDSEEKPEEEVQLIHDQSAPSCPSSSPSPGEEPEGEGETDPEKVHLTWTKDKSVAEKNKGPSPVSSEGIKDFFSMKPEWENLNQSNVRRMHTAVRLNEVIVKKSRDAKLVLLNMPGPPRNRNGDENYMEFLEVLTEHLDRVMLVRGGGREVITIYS
Lmaj promast = reduces viability of Leishmania major promastigotes. inhibition, % at 10 µM. resazurin fluorescence viability. AID 1063. 9% of 200,000 active; in the data active means inhibition above about 50%;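 further: promastigotes grown with compound for 44 hours at 28 °C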
ROMK mod = human ROMK K+ channel modulation, primary screen | P48048 | Tet-inducible ROMK, thallium flux fluorescence; actives lie on both sides | B-score at 10 µM | 2% of 130,000 active | AID 1918;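 active means signal ratio slope over the read window, or its plate-corrected B-score, at least 3 SD from the plate mean, either direction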;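 further: B-score of the F/F0 ratio slope over 7 to 12 s after thallium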
Insulin prom up = MIN6 insulin promoter up-regulation | z-score at 5 µM | 0.3% of 190,000 active | MIN6 insulin promoter-GFP reporter, high-content imaging; hits give high values | AID 1625;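 active means z-score above 3 at 5 µM with at least 500 cells counted in the well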
INS promoter inh = TRM-6 insulin promoter activity inhibition; TRM-6 cells (human fetal islet line), insulin promoter-eGFP reporter, imaging; reporter expression induced with tamoxifen; inhibition, % at 2 µM; 0.9% of 130,000 active;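 active means inhibition above the mean plus 3 SD, with well images judged a real hit on visual review, cut at about 60% in these data, passing the limit was not always enough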
Each line names hits and unclear results; the compound was inactive in the other large screens. Shown are actives, neighbours in structure and some others; about 12% of the full set was active somewhere.

O=Cc1cc(N=Nc2cccc(C(=O)O)c2)ccc1O	none
O=C(Cc1cccs1)N1CCCC(c2nc3c(nnn3Cc3ccc(F)cc3)c(=O)[nH]2)C1 (stereo not drawn)	none (no result: Cl transport mod, ROMK mod)
CCOC(=O)C1CCN(C(=O)Nc2ccc3nc(-c4ccco4)c(-c4ccco4)nc3c2)CC1	Lmaj promast 96 (no result: ROMK mod)
Cc1ccccc1NC1=C(Cl)C(=O)OC1OC(=O)c1ccccc1C (stereo not drawn)	WT yeast gro inh 68.1 (no result: INS promoter inh)
COc1ccc(OCCCN2CCCC(C)C2)cc1 (stereo not drawn)	Lmaj promast 97 (no result: Cl transport mod, ROMK mod)
CCOc1ccc(C(=O)c2ccncc2)cc1	none
Cc1cc(C(F)F)n2ncc(C(=O)N3CCc4ccccc4C3)c2n1	none (no result: ROMK mod)
Cn1ncc2cc(NC(=S)NC(=O)c3ccccc3)ccc21	Cl transport mod 4.2 (no result: ROMK mod, Insulin prom up)
CCCCn1c(NCc2ccccc2O)nc2ccccc21	none (no result: ROMK mod, INS promoter inh)
COc1ccc(/C=C/C(=O)NNc2c(F)c(F)cc(F)c2F)cc1OC	none (no result: ROMK mod)
CCCC1CCC(c2ccc(C(=O)NN)cc2)CC1 (stereo not drawn)	WT yeast gro inh 84
CCN(CC)c1ccc(NC(=O)COc2ccccc2C#N)cc1S(=O)(=O)Nc1ccc(OC)cc1	Lmaj promast 99
CCN(CC(=O)NC(C)C)C(=O)c1ccc(Cl)cc1	none (no result: ROMK mod)
CC(=O)Nc1cccc(C(=O)/C=C/c2ccc(/C=C/C(=O)c3cccc(NC(C)=O)c3)cc2)c1	Lmaj promast 80 (no result: ROMK mod, INS promoter inh)
CN(C)S(=O)(=O)N1CCC(C(=O)O)(c2ccccc2)CC1	none (no result: ROMK mod, Insulin prom up)
CC(Cc1cccs1)NC(=S)Nc1ccc(Cl)cc1 (stereo not drawn)	WT yeast gro inh 67
c1ccc(-c2ccccc2OCCCN2CCCCC2)cc1	Lmaj promast 95.0
CN(/C=C/c1c([N+](=O)[O-])c(=O)n(C)c(=O)n1C)c1ccccc1	none
COCCNCC1C(Oc2ccc(Cl)cc2)C(=O)N1c1ccccc1C (stereo not drawn)	none
CCOC(=O)N1CCN(S(=O)(=O)c2ccc(OCC)c(C)c2)CC1	none
O=C(CCCN1C(=O)CCC1=O)Nc1cccc(C(F)(F)F)c1	INS promoter inh inconclusive (no result: Cl transport mod, ROMK mod)
Cc1ccc(CO/N=C/C2=C(Cl)c3ccccc3CC2)cc1	INS promoter inh 79
COc1ccc(OC)c(S(=O)(=O)N2CCC(C(=O)Nc3ccccc3)CC2)c1	none (no result: INS promoter inh)
Cc1ccc(NC(=O)c2cc([N+](=O)[O-])ccc2NCc2cccnc2)cc1Cl	none (no result: ROMK mod)
CCOc1cccc(-c2nn(-c3ccccc3)cc2/C=C(/C#N)C(=O)NCCCn2ccnc2)c1	WT yeast gro inh 60, Lmaj promast 100
COc1ccc(CSC(=N)N)cc1[N+](=O)[O-]	none
O=C(NNc1ccccn1)C(=O)NNS(=O)(=O)c1ccc(F)cc1	none
COc1cc(/C=N/NC(=O)c2ccncc2)ccc1OC(=O)c1ccc([N+](=O)[O-])cc1	INS promoter inh 100
Cc1ncc([N+](=O)[O-])n1Cc1ccccc1F	none (no result: Insulin prom up, INS promoter inh)
Cc1ccc(/C=C2\C(=O)Nc3ccccc32)o1	Lmaj promast 99.4 (no result: ROMK mod, INS promoter inh)
CCn1c(SCC(=O)Nc2cc(NC(C)=O)ccc2OC)nnc1-c1cccnc1	none (no result: ROMK mod)
COc1ccc([N+](=O)[O-])cc1COc1cc(C)cc2oc(=O)cc(-c3ccccc3)c12	Lmaj promast 99 (no result: Cl transport mod, ROMK mod, INS promoter inh)
O=C(Nc1ccc(S(=O)(=O)NCC2CCCO2)cc1)c1ccccc1 (stereo not drawn)	none (no result: INS promoter inh)
COc1ccccc1-c1c(C(F)(F)F)oc2cc(OS(C)(=O)=O)ccc2c1=O	none (no result: ROMK mod)
Cc1cccc(NC(=S)NC(=O)c2cccs2)n1	Cl transport mod 18 (no result: ROMK mod)
CCn1c(=O)n(-c2ccc(Cl)cc2)c(=O)c2c3c(sc21)COC(C)(C)C3	INS promoter inh 74.3 (no result: ROMK mod)
CCc1ccc2[nH]c(=O)c(CN(Cc3ccc4c(c3)OCO4)Cc3nnnn3C3CCCC3)cc2c1	Lmaj promast 97 (no result: ROMK mod)
COc1cc(/C=N/O)ccc1OCc1ccc(Cl)cc1	none (no result: INS promoter inh)
Cc1noc(C)c1COc1cccc(C(=O)Nc2ccc(OCc3ccccc3)cc2)c1	Lmaj promast 53 (no result: ROMK mod)
CC(C)(C)c1nc(SCC(=O)c2ccccc2)c2ccccc2n1	none (no result: INS promoter inh)
CC(C)(C)c1ccc(OCCCNC2CCCC2)cc1	Lmaj promast 99 (no result: INS promoter inh)
COc1ccc(OC)c(/C(O)=C/C(=O)C(=O)Nc2ccccc2OC)c1	Lmaj promast 95.5
COc1ccc(O)c(/C=N/NC(=O)c2ccc(OCc3cccc(Br)c3)cc2)c1	Lmaj promast 97 (no result: Cl transport mod, ROMK mod, INS promoter inh)
COC(=O)CS(=O)(=O)c1ccc(C)cc1	none
Cc1cc(C)cc(NC(=O)c2ccc3nc[nH]c3c2)c1	Lmaj promast 86 (no result: ROMK mod)
O=C(O)Cc1ccc(Oc2ncc(C(F)(F)F)cc2Cl)cc1	none (no result: Cl transport mod)
CC(C)(C)C(=O)Nc1nc2c(s1)CN(Cc1ccccc1)CC2	none (no result: INS promoter inh)
CCOC(=O)C(C)Sc1nc2c(c(-c3cccs3)c1C#N)CCC2 (stereo not drawn)	Lmaj promast 54 (no result: ROMK mod)
O=C(Cn1cnc([N+](=O)[O-])n1)N/N=C/c1cc(Cl)ccc1O	Lmaj promast 100 (no result: INS promoter inh)
COc1ccc2nc(NC(=O)Cc3ccc(OC)c(S(=O)(=O)N4CCOCC4)c3)sc2c1	none (no result: ROMK mod, INS promoter inh)
COc1ccccc1-c1csc(Cc2nnc3n2CCCCC3)n1	none (no result: ROMK mod)
O=C(CN(Cc1ccco1)C(=O)c1ccc(Cl)cc1)Nc1ccc(Cl)c(Cl)c1	none
Cc1ccc(CN2CCSc3ccc(C(=O)NC4CCN(Cc5ccccc5)CC4)cc32)cc1	Lmaj promast 90 (no result: Insulin prom up)
C/C(=N\N=C(/N)SC1CC(=O)N(c2ccc(Cl)c(Cl)c2)C1=O)c1cccs1 (stereo not drawn)	WT yeast gro inh 98 (no result: ROMK mod, INS promoter inh)
N#C/C(=C(/O)CCl)c1nc(-c2ccccc2)cs1	none (no result: WT yeast gro inh, Lmaj promast, ROMK mod, INS promoter inh)
COc1ccc(-c2cc(C(F)F)n3ncc(C(=O)N4CCN(C)CC4)c3n2)cc1	Lmaj promast 98 (no result: Insulin prom up)
Cn1nc(C(=O)Nc2sccc2C(N)=O)ccc1=O	none (no result: ROMK mod)
Cc1noc(C)c1COc1ccc(C(=O)Nc2ccccc2)cc1	none
O=C(C[n+]1cc(-c2ccccc2)n2c1CCC2)N1c2ccccc2Sc2ccccc21	none (no result: ROMK mod, INS promoter inh)
O=C(c1cnn2c(C(F)F)cc(-c3ccccc3)nc12)N1CCc2ccccc2C1	WT yeast gro inh 78
Fc1ccc(CSc2nnc(CN3CCOCC3)n2-c2ccccc2)c(Cl)c1	none (no result: INS promoter inh)
COc1ccc(C(=O)Nc2ccc(S(=O)(=O)Nc3ncccn3)cc2)cc1OC	none (no result: Insulin prom up)
COc1cccc(C(=O)NC(=S)N2CCN(c3ccc(C(F)(F)F)cc3[N+](=O)[O-])CC2)c1	Cl transport mod 8.76, Lmaj promast 51.5 (no result: ROMK mod)
Cc1ccc(C2CC(c3ccccc3)=NN2c2ccccc2)o1 (stereo not drawn)	Lmaj promast 99.8 (no result: INS promoter inh)
NC(CC(=O)OC1CCCCC1)C(=O)OC1CCCCC1 (stereo not drawn)	none (no result: ROMK mod)
CC(=O)Nc1cccc(C(=O)/C=C/c2ccco2)c1	none
